Screens from PubChem.
Most compounds without a hit are left out; they make up all but 1.5% or so of the library.
HDAC3 inhib: inhibitors of human histone deacetylase 3 | O15379 | recombinant HDAC3, fluorogenic peptide/trypsin coupled, fluorescence | inhibition, % at 8.3 µM | 0.15% of 320,000 active | AID 2718; in the data active means inhibition above about 26%, passing the limit was not always enough; inconclusive means no clear call, values can overlap the other calls
Efflux pump inh: inhibitors of Candida antifungal efflux pumps expressed in yeast. 0.44% of 330,000 active. inhibition, % at 10 µM. S. cerevisiae Candida pump triplex, Nile Red efflux. AID 485275;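 active means plate passing quality check with inhibition over a set limit, or well fluorescence over plate mean plus 4 SD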;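 further: Nile Red retained in pooled yeast measured as flow cytometry median fluorescence; higher means more Nile Red kept so more efflux inhibition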
PolyA inh: yeast polyadenylation inhibition; S. cerevisiae SKY197-pL101 polyadenylation reporter, beta-gal luminescence; efflux-impaired pdr1/pdr3 knockout yeast; score 100 = 6 SD above DMSO; activity score, % at 12 µM; 0.02% of 300,000 active; AID 1875;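 active means lowest replicate activity score at least 50, where 100 means six control SD above control mean; inconclusive means lowest score under 50 but half or more replicates reach 50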;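 further: yeast exposed to compound for 9 h at 30 °C; higher score means more reporter readthrough which indicates perturbed polyadenylation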
NALP1 inh: blocks the NALP1 inflammasome reconstituted in yeast; S. cerevisiae NALP1/ASC/caspase-1 growth, X-gal OD620, 72 h; AID 2071; inhibition, % at 10 µM; 0.61% of 280,000 active; in the data active means inhibition mostly above about 24%, no sharp cut-off; inactive means mostly below about 32%
NALP3 yeast inh: inhibitors of NALP3 inflammasome in yeast; inhibition, % at 10 µM; Yeast reconstituted NLRP3/ASC/caspase-1, beta-gal luminescence, 24 h; 0.39% of 330,000 active;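 active means inhibition of 50% or more; inactive means inhibition below 50%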
JMJD2C inh: human JMJD2C demethylase inhibition. Q9H3R0. GST-JMJD2C(1-420) H3K9me3 demethylation, DELFIA europium. inhibition, % at 2.35 µM. 0.069% of 330,000 active. AID 2099;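 active means more than half of a compound's replicate wells show inhibition beyond 50%, single wells judged on their own value; inconclusive means some, but no more than half, of replicates pass 50% inhibition; inactive means no replicate passes 50% inhibition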;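 further: signal counts dimethyl H3K9 product captured on neutravidin plate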
Target sequence (Q9H3R0 1-420 limits assumed): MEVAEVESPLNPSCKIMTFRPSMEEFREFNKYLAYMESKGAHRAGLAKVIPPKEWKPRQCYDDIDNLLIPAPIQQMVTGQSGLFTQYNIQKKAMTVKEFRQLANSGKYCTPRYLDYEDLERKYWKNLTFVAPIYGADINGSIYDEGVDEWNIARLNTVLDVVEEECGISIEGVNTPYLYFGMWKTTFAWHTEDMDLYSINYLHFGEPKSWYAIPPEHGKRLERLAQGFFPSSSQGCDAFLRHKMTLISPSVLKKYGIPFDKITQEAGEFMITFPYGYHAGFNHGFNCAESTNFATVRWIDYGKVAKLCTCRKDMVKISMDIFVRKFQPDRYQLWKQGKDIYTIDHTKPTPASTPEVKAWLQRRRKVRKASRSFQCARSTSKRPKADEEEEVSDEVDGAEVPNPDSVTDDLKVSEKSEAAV
NALP3 confirm: confirmation of NALP3 inhibitors in yeast | shares compounds with NALP3 yeast inh | yeast expressing human NALP3, luminescence | inhibition, % at 10 µM | 81% of 1,300 active | AID 435006; in the data active means inhibition above about 48%
Casp1-ASC yeast: counter-screen for NALP3 inhibitors: yeast caspase-1-ASC | yeast expressing Caspase-1-ASC, luminescence counter screen | 66% of 1,000 active | AID 488784 | shares compounds with NALP3 yeast inh | inhibition, % at 10 µM
NALP3 retest: retest-confirmed inhibitor of NALP3 in yeast; shares compounds with NALP3 yeast inh; yeast expressing human NALP3, luminescence read-out; inhibition, % at 10 µM; 53% of 1,000 active; AID 488794
A number is an active result; – = inactive; ? = inconclusive; · = no result given. Unless noted, no stated cut-off is given here; in the data, active means inhibition above about 50%; inactive means the rest.

SMILES	HDAC3 inhib	Efflux pump inh	PolyA inh	NALP1 inh	NALP3 yeast inh	JMJD2C inh	NALP3 confirm	Casp1-ASC yeast	NALP3 retest
CCCCOc1ccc2c(c1)C(=O)c1cc(O)ccc1-2	–	–	–	–	61	–	70	66	62
O=C(N/N=C/c1ccsc1)c1cc2ccccc2o1	–	–	?	–	72	–	87	71	75
CCOC(=O)Cc1csc(NC(=O)c2cccc([N+](=O)[O-])c2)n1	–	–	–	–	59	–	76	69	51
O=C(Nc1nccs1)c1ccc(Cl)s1	–	–	–	–	51	–	70	60	–
S=c1[nH]nc(-c2ccncc2)n1/N=C/C=C/c1ccco1	–	–	–	–	–	–	·	·	·
COc1ccc(C(=O)N/N=C\C(C)=C\c2ccccc2)cc1OC	–	–	–	·	–	–	·	·	·
O=C(O)CC/C(=N/NC(=O)c1ccc(-c2ccccc2)cc1)c1ccccc1	–	–	–	–	–	–	·	·	·
Cc1ccc2cc(CN(CC3CCCO3)C(=O)NC3CCCCC3)c(=O)[nH]c2c1C (centres undefined)	–	–	–	–	–	–	·	·	·
COc1ccc2c(=O)c(-c3cnn(-c4ccccc4)c3)c(C)oc2c1	–	–	–	–	61.9	–	65.7	58.5	68.2
C=C1CCN(Cc2ccccc2)S(=O)(=O)c2ccccc21	–	–	–	–	51	–	66	–	–
COc1ccc(-c2[nH]ncc2CN(C)Cc2nonc2C)c(OC)c1	–	–	–	–	–	–	·	·	·
COc1cc(/C=C/C(=O)N2CC(C)OC(C)C2)cc(OC)c1OC (centres undefined)	–	–	–	–	–	–	·	·	·
O=C(COc1ccccc1)NCCSCc1ccccc1Cl	–	–	–	–	–	–	·	·	·
CC(=O)n1cc([C@@H]2C=C(C(=O)NCc3ccccc3)O[C@H](OCCCCO)C2)c2ccccc21	–	–	–	–	88.9	–	–	–	–
O=S(=O)(c1cc(Br)ccc1Br)N1CCCCCC1	–	–	–	–	–	–	·	·	·
CCOc1cc(/C=N/NC(=O)C(=O)NCc2ccc3c(c2)OCO3)ccc1OCC(=O)N1CCOCC1	–	–	–	–	–	–	·	·	·
O=C(NC1CCCCC1)c1c(O)nc2sccn2c1=O	–	–	?	·	58	?	74	–	–
CC(c1ccco1)N(C(=O)c1cccc(Br)c1)c1ccccn1 (centres undefined)	–	–	–	–	–	–	·	·	·
N#Cc1cc2c(nc1S(=O)(=O)Cc1ccccc1)CCCC2	–	–	–	–	–	–	·	·	·
CC(=O)C(Cc1ccccc1)NC(=O)COC(=O)CCN1C(=O)C2CC=CCC2C1=O (centres undefined)	–	–	–	·	–	–	·	·	·
CC(C)(C)C1CCc2[nH]c3ccccc3c(=O)c2C1 (centres undefined)	–	–	–	–	72	–	94	72	77
O=C(CSc1nnnn1-c1ccc(Cl)cc1)N1CCc2ccccc2C1	–	–	–	–	56.0	–	69.7	78.0	85.5
COc1ccc(CN2CCNC(=O)C2CC(=O)NCc2csc(C)n2)c(F)c1 (centres undefined)	–	–	–	–	–	–	·	·	·
O=S(=O)(c1ccc(Br)s1)N1CCN(c2ccc(F)cc2)CC1	–	–	–	–	54.7	–	64.9	–	–
Cc1ccccc1CN1CCN(S(=O)(=O)c2ccc(F)cc2)CC1	–	–	–	–	–	–	·	·	·
SMILES	HDAC3 inhib	Efflux pump inh	PolyA inh	NALP1 inh	NALP3 yeast inh	JMJD2C inh	NALP3 confirm	Casp1-ASC yeast	NALP3 retest
c1ccc(-c2cc3c(ccc4nonc43)nn2)cc1	–	–	–	–	–	–	·	·	·
CCOc1ccc(S(=O)(=O)Nc2ccc(Cl)cn2)c(C)c1C	–	–	–	–	59.5	–	76.9	63.6	–
Cc1cc(NC(=O)CCC(=O)N(CC(=O)NC2CCCC2)Cc2ccc3c(c2)OCO3)no1	–	–	–	–	–	–	·	·	·
Cc1cccc(NC(=O)CNC(=O)Cc2ccc(S(=O)(=O)N3CCOCC3)s2)c1C	–	–	·	·	–	–	·	·	·
Cc1noc(C)c1S(=O)(=O)NCc1ccc(CN(C)C)cc1	–	–	·	·	–	–	·	·	·
c1ccc(-c2ccc(-c3ccccn3)s2)nc1	–	–	–	–	52	–	56	–	–
O=S(=O)(c1cnc(Cl)c(Br)c1)N1CCCCCC1	–	–	–	–	52.8	–	55.4	–	–
O=C(Nc1ccc(-c2cn3ccccc3n2)cc1)c1cccs1	–	–	–	–	57	–	76	72	62
Cc1ccn(-c2ccc(NC(=O)c3cccs3)cc2)n1	–	–	–	–	59	–	82	64	–
O=C(Nc1ccc(NC(=O)c2cccs2)c(Cl)c1)c1cccs1	–	–	–	–	61	–	84	64	60
N#Cc1nc(COc2cccc(Cl)c2)oc1N1CCCC1	–	–	–	–	51	–	65	55	–
O=C(NC(Nc1nc2ccc([N+](=O)[O-])cc2s1)(C(F)(F)F)C(F)(F)F)c1ccccc1Cl	–	–	–	105	74	–	94	87	94
COc1ccc(Br)cc1C(=O)Nc1ccccc1N1CCN(C(=O)c2ccccc2)CC1	–	–	–	–	–	–	·	·	·
CN1CCN(c2ccc(NC(=O)c3cccs3)cc2)CC1	–	–	–	–	–	–	·	·	·
CCC1(C)N=C(c2ccc3c(c2)OCO3)CC(c2ccccc2O)N1 (centres undefined)	–	–	–	–	–	–	·	·	·
O=C(CSc1nnc(SCc2ccc(Cl)cc2)s1)N/N=C/c1ccccc1C(=O)O	–	–	–	·	–	–	·	·	·
O=C(/C=C/c1ccnc2ccccc12)c1cccs1	–	–	–	–	53	–	73	·	·
COc1ccc2c(=O)c3ccccc3oc2c1	–	–	–	–	57.0	?	68.5	–	–
CCc1ccn2cc(-c3cc(-c4ccccc4)no3)nc2c1	–	–	–	–	81.1	–	81.2	–	–
CCOc1cc(C)c(S(=O)(=O)Nc2ccc(Cl)cn2)cc1C	–	–	–	–	–	–	·	·	·
CN1CCN(C(=O)c2cc(COc3c(F)cccc3F)on2)CC1c1ccccc1 (centres undefined)	–	–	–	–	84.1	–	87.6	85.0	84.3
COc1cc(/C=C(\C#N)c2nc3ccccc3o2)ccc1O	–	–	–	–	–	–	·	·	·
O=C1c2sc3nc4ccccc4n3c2C(=O)N1c1ccccc1Cl	–	–	–	–	52	–	52	–	–
O=C(N/N=C/C(Cl)=C\c1ccccc1)c1ccco1	–	–	–	–	59	–	61	74	56
Cc1ccc(C(=O)O)cc1NC(=O)CSc1ncnc2sc3c(c12)CCC3	·	–	–	–	–	–	·	·	·
Cn1c(C(=O)N2CCN(c3ccccc3)CC2)cc2cc(Cl)ccc21	–	–	–	–	–	–	·	·	·
N#C/C(=C\c1ccc(O)cc1)c1nc2ccccc2o1	–	–	–	–	71	–	77	85	80
